Among all 69,000 compounds or so, about 8,600 (12%) showed an effect of 50% or more. For the sample, strong results were picked, then their nearest neighbours and some compounds at random.

The experiment deals with Plasmodium berghei. Description: Screen against P. berghei liver stage (PbLuc), transformed with Luciferase, at 10uM. The conditions noted are these: tested at 10 uM. Format: functional, HepG2.
`CC(O)(CNC(=O)NCCc1ccc2c(c1)CCO2)c1ccccc1` (configuration not stated): the INHIBITION is -5.57%. `CCc1nc(C)cc(N2CCN(C(=O)[C@@H]3C[C@H]4C=C[C@@H]3C4)CC2)n1`: the INHIBITION is -2.09%. Next, `CCC1CC(=O)NCc2nc3sc(C)cn3c21` (configuration not stated): 53.3%; `Cc1noc(C)c1CN1CCc2cnn(C)c2C1COCC1CC1` (configuration not stated): 23.3%. Next, `CC(C)c1nc2n(n1)CC(NCc1nc(C3CC3)no1)CC2` (configuration not stated): 16.8%.

As to `Cc1ccc(NC2CCN(C(=O)CCCc3cccs3)CC2)nn1`, the INHIBITION was determined as -3.7%. Next, `CN(CCCOc1ccccc1Cl)C(=O)CN1C(=O)CCNC1=O`: -44.2%; `Fc1cnc(N2CC[C@@H](N3CCOCC3)[C@@H]2Cc2ccncc2)nc1`: 21.6%. Next, `CC(=O)N1CCCC1c1cncc(Oc2ccc(F)cc2)n1` (configuration not stated): 11.1%; `c1ccc(CCCN2CCCC2Cn2cncn2)cc1` (configuration not stated): -25.9%; `COCCN1CCN(CCCS(C)(=O)=O)CC1C` (configuration not stated): 25.7%. For `Cn1cc(S(=O)(=O)N2CCCC2Cn2ccnc2)cc1C(N)=O` (configuration not stated), the INHIBITION is recorded as 39.9%.

Turning to `NC(=O)c1cc(C2CCCN(CCc3ccccn3)C2)n[nH]1` (configuration not stated), the INHIBITION was 28.7%. Next, `Cc1cccc(CN2C(=O)CO[C@@H]3CN(CCO)C[C@H]32)c1`: -9.76%; `Cc1ncccc1CNc1ccc(OCCO)nc1`: -89.9%; `FC(F)(F)CCc1ccnc(NC2CCC(n3cnnc3)CC2)n1` (configuration not stated): 32.3%. `CCCc1nnc(NC(=O)NC(CCO)c2cccs2)s1` (configuration not stated): the INHIBITION amounted to -26.8%. In the case of `COc1ccc(C(=O)C2CCCN(Cc3ccncc3)C2)c(OC)c1` (configuration not stated), the INHIBITION was determined as -3.1%.

As for `COCC1CN(C(=O)c2ccnnc2)Cc2c1cnn2C` (configuration not stated), the INHIBITION was 48.3%. Under `O=C(c1cnco1)N1CCCC(Cc2nccs2)C1` (configuration not stated) stands 26.9%; under `Cc1cn2c(n1)CCC(NS(=O)(=O)c1cc(C)sc1C)C2` (configuration not stated), 61.5%. Under `O=C(c1ccc(=O)[nH]n1)N1CCCC(O)(CN2CCC(F)(F)CC2)CC1` (configuration not stated) stands -18.8%; under `O=C(Nc1nc2c(s1)CN(S(=O)(=O)C1CC1)CC2)c1ccc(Cl)s1`, 73.3%; under `Cc1noc(C)c1CN(C)C(C)c1cccs1` (configuration not stated), 46.4%. Next, `Cc1csc(C2(NCc3csc(C4CC4)n3)CCCC2)n1`: 24.2%; `C[C@@H](NC(=O)c1cccnc1)c1onc(-c2ccccc2)c1C(=O)O`: 7.5%; `CCNc1ncc(C(=O)NCC2OCCc3ccccc32)cn1` (configuration not stated): 41.5%.

Regarding `CCS(=O)(=O)N1CCC2(CC1)COC(COc1cccnc1)C2` (configuration not stated), the INHIBITION worked out at 5.63%. Next, `CCc1noc(CN(CC)C(=O)CC2C(=O)NCCN2CC=C(C)C)n1` (configuration not stated): 16.9%; `COc1ccc(C)cc1C1(CNc2cncc(Cl)n2)CCOCC1`: -60.3%. For `Cc1ncsc1C(=O)NC1CCN(CCC#N)CC1`, the INHIBITION is recorded as 14.4%.

`CCC(CNC(=O)c1c(C)nn(C)c1OC)Oc1ccccc1` (configuration not stated): the INHIBITION amounted to 73.5%. Next, `COCCC(=O)N1CCCC2(CCC(=O)N2CCOC)CC1` (configuration not stated): 54.9%. Next, `Cc1cc(C)n(CC(=O)N2CCC(c3cc4cccnc4[nH]3)CC2)n1`: 1.62%; `CCN(Cc1ccncc1)Cc1c[nH]nc1-c1ccc(F)cc1`: 14.8%; `CNC(=O)c1ccc(CNC(=O)NCCN(C)C2CCCC2)cc1`: -2.53%.

As for `Cc1[nH]c2ccc(C#N)cc2c1CCNc1ncnc2c1CCNCC2`, the INHIBITION is 44.3%. Under `Cc1cnc(CC2COCCN(Cc3nccn3C)C2)cn1` (configuration not stated) stands 44.1%. Under `Cc1cccc(CNC(=O)CNc2cc(CO)ccc2Cl)c1` stands 14.2%; under `CCC(=O)Nc1ccc(F)cc1OC`, 27.6%. Under `Cc1cc(NC(=O)CN2CCCC2c2noc(C3CC3)n2)no1` (configuration not stated) stands 21.6%. Turning to `CN(Cc1nnc(C2CC2)o1)Cc1ccccc1N1CCOCC1`, the INHIBITION was 20.19%.

For `CNc1cc(C)nc(N2C[C@@H](C(=O)O)[C@H](C3CC3)C2)n1`, the INHIBITION is 38.6%.

As to `CCOc1cc(CN(C)CCC#N)ccc1OC(F)F`, the INHIBITION came to 64.1%.

As to `CS(=O)(=O)N1Cc2cnn(CC3CC3)c2C(COCC2CC2)C1` (configuration not stated), the INHIBITION is on record as 53.4%. Under `COc1cc(C(C)NCc2cscn2)ccc1SC(F)F` (configuration not stated) stands 27%. Regarding `O=C(NCC1CC[C@@H]2[C@@H]1OCCN2Cc1cccs1)c1ccco1` (some centres not stated), the INHIBITION is 12.1%.

Take `Cc1ccc(C(=O)N2CCO[C@H]3[C@H](OCCN(C)C)CC[C@@H]32)o1`: the INHIBITION is given as -26.1%.

With `O=C(O)CCC(=O)Nc1nn(Cc2ccccc2Cl)cc1Cl`, the INHIBITION amounted to 19.3%. As for `Cc1ccc(OC2(C(=O)NC(C)Cc3ccsc3)CCNCC2)cc1` (configuration not stated), the INHIBITION is reported as -8.75%. With `CC(CCc1ccc(O)cc1)NC1CCN(C(=O)C(C)C)CC1` (configuration not stated), the INHIBITION is reported as 42.1%. Next, `CCN(Cc1ccccc1)C1CCN(c2cc(C)nn2C)C1=O` (configuration not stated): 57.2%; `Cc1cnc(C)c(N2CCC(c3nccn3Cc3cscn3)CC2)n1`: 8.51%; `COc1cccc(C(=O)N2CCN(C(=O)CCCc3cn[nH]c3)CC2)c1`: 65.6%.

`CNC(=O)c1[nH]nc2ccc(I)cc12`: the INHIBITION came out at 77.7%.

As for `COc1ccc(S(=O)(=O)NCc2cccnc2N(C)C)cc1`, the INHIBITION amounted to 21.5%. Next, `COc1cc(C(=O)Nc2cn[nH]c2)ccc1C`: 10.45%.

For the origin of these results see ChEMBL document CHEMBL4513216, “Probing the Open Global Health Chemical Diversity Library for Multistage-Active Starting Points for Next-Generation Antimalarials” (ACS Infect Dis, 2020).
